The panel holds about 83,000 compounds, 20% with a hit somewhere; the sample as a whole holds those more often.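 Plates (96-well) were seeded with cells, treated with compound at one concentration, and incubated for 48 hours before percent growth was determined.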 The source made the active and inactive calls. Rule for the calls: active = growth percent below 10; inactive = the rest.
Assays:
Experiment in all cases: NCI-60 one-dose screen, 48 h (100 = growth as untreated, 0 = no growth, -100 = all killed)
Settings in all cases: 10 µM unless noted
SN12C renal = tested on: SN12C renal
UO-31 renal = tested on: UO-31 renal
TK-10 renal = tested on: TK-10 renal
ACHN renal = tested on: ACHN renal
CAKI-1 renal = tested on: CAKI-1 renal
A498 renal = tested on: A498 renal
CCRF-CEM leukemia = tested on: CCRF-CEM leukemia
EKVX NSCLC = tested on: EKVX NSCLC
MOLT-4 leukemia = tested on: MOLT-4 leukemia

Measured: growth

Cn1cc(-c2ccc(-c3cn(C)c4ncccc34)[nH]2)c2cccnc21
inactive: SN12C renal 75.6% | CAKI-1 renal 54.6% | A498 renal 83.3% | CCRF-CEM leukemia 28.3%
active: UO-31 renal -81.3% | TK-10 renal -30% | ACHN renal 4.29%

Nc1c(C(=O)Nc2cccc3c2OCCO3)sc2nc3c(cc12)CN(Cc1ccccc1)CC3
inactive: EKVX NSCLC 83.3% | SN12C renal 87.2% | UO-31 renal 60.4% | TK-10 renal 96.8% | ACHN renal 77.2% | CAKI-1 renal 55.3% | A498 renal 37.9% | CCRF-CEM leukemia 36.3% | MOLT-4 leukemia 52.5%

CCCCCCCCCCCCCC1=NCCN1CCO
active: CCRF-CEM leukemia 7.19% | MOLT-4 leukemia -1.68%
inactive: EKVX NSCLC 112% | SN12C renal 69.2% | UO-31 renal 54.5% | TK-10 renal 123% | ACHN renal 78.1% | CAKI-1 renal 90.7% | A498 renal 108%

O=C(Nc1cccc2[nH]c(C(F)(F)F)nc12)c1ccc(Br)cc1F
inactive: SN12C renal 26.5% | UO-31 renal 10.9% | TK-10 renal 52.8% | ACHN renal 33.5% | CAKI-1 renal 14.6% | CCRF-CEM leukemia 47.1% | MOLT-4 leukemia 26.9%
active: A498 renal -0.338%

O=C1c2cc3c(cc2-c2c1c1cc(Cl)c(Cl)cc1c(=O)n2CCCn1ccnc1)OCO3
active: SN12C renal -4.67% | UO-31 renal 1.1% | ACHN renal -6.04% | A498 renal -29.9% | CCRF-CEM leukemia 2.94% | MOLT-4 leukemia -24.9%
inactive: EKVX NSCLC 35.7% | TK-10 renal 34.3% | CAKI-1 renal 11.9%

COc1ccc(C(=O)/C=C/c2c[n+](=O)c3ccc(F)cc3n2[O-])cc1
inactive: EKVX NSCLC 92% | SN12C renal 96.2% | UO-31 renal 87.8% | TK-10 renal 106% | ACHN renal 102% | CAKI-1 renal 95.2% | CCRF-CEM leukemia 95.9% | MOLT-4 leukemia 107%

CCOC(=O)c1cnc2ccc(OC)cc2c1Nc1cccc(S(=O)(=O)NC)c1
inactive: EKVX NSCLC 104% | SN12C renal 92.9% | UO-31 renal 93.6% | TK-10 renal 110% | ACHN renal 91.5% | CCRF-CEM leukemia 93% | MOLT-4 leukemia 99.2%

COc1ccc(C(=O)/C=C/c2c(Cl)c3c(c(OC)c2Cl)OCC(=O)N3)cc1
inactive: SN12C renal 27.8% | UO-31 renal 56.7% | TK-10 renal 57.3% | ACHN renal 41.8% | CAKI-1 renal 20.2% | A498 renal 83.5%
active: CCRF-CEM leukemia 5.04% | MOLT-4 leukemia 0.538%

CCNS(=O)(=O)c1ncnc2nc[nH]c12
inactive: EKVX NSCLC 104% | SN12C renal 112% | UO-31 renal 85.8% | TK-10 renal 122% | ACHN renal 119% | CAKI-1 renal 94.9% | A498 renal 110% | CCRF-CEM leukemia 91.1% | MOLT-4 leukemia 122%

O=c1c2cccc3c(NC4CCCCC4)ccc(c32)c2nc3ccccc3n12
inactive: SN12C renal 87% | UO-31 renal 41.4% | TK-10 renal 77.4% | ACHN renal 72.9% | CAKI-1 renal 47.2% | A498 renal 99.1% | CCRF-CEM leukemia 65.4% | MOLT-4 leukemia 49.8%

CC(=O)C1=C(O)C=C2Oc3c(C(=O)/C=C/c4cc(C(F)(F)F)cc(C(F)(F)F)c4)c(O)c(C)c(O)c3[C@]2(C)C1=O
active: EKVX NSCLC -33.9% | SN12C renal -34.1% | UO-31 renal -31.4% | TK-10 renal -32.5% | ACHN renal -75.7% | A498 renal -87.7% | CCRF-CEM leukemia -18.1% | MOLT-4 leukemia -14.1%

Cc1cc(OCc2ccc(C(F)(F)F)cc2)c2c(c1)C(=O)C=C(NCCN1CCCC1)C2=O
inactive: SN12C renal 79.4% | UO-31 renal 53.8% | TK-10 renal 82.7% | ACHN renal 72.5% | CAKI-1 renal 53.1% | A498 renal 67.8% | CCRF-CEM leukemia 13%

CN(C)CC(=O)Nc1ccc(Cn2nnc3c2C(=O)c2nnn(Cc4ccc(NC(=O)CN(C)C)cc4)c2C3=O)cc1
inactive: CAKI-1 renal 41.9%
active: SN12C renal -47.3% | UO-31 renal -20.6% | TK-10 renal -14.2% | ACHN renal -15.9% | A498 renal -91.3% | CCRF-CEM leukemia -32.9%

N#Cc1ccc(NC(=O)Nc2ccc(Cc3ccc(NC(=O)Nc4ccc(C#N)cc4)cc3)cc2)cc1
inactive: EKVX NSCLC 14.5% | SN12C renal 29.5% | TK-10 renal 48.1% | ACHN renal 31.2% | CAKI-1 renal 48.5% | A498 renal 49.5% | CCRF-CEM leukemia 17.4% | MOLT-4 leukemia 12.5%

COc1ccccc1-c1ccc2c(N)c(C(=O)c3ccc4c(c3)OCO4)sc2n1
inactive: SN12C renal 64.2% | UO-31 renal 78.5% | TK-10 renal 73.8% | ACHN renal 88.6% | CAKI-1 renal 70.2% | A498 renal 60.1% | CCRF-CEM leukemia 60.2%

COC(=O)C12C3C(=O)N(c4ccc(OC)cc4)C(=O)C3C(c3cn(-c4ccccc4)nc3C)N1[C@H](c1cn(-c3ccccc3)nc1C)[C@@H]1C(=O)N(c3ccc(OC)cc3)C(=O)[C@@H]12 (some centres undefined)
inactive: SN12C renal 104% | UO-31 renal 97.1% | TK-10 renal 96.5% | ACHN renal 101% | CAKI-1 renal 91.7% | A498 renal 89.4% | CCRF-CEM leukemia 104% | MOLT-4 leukemia 81.8%

CCN(CC)CCC(=O)Nc1ccc(Cn2nnc3c2C(=O)c2nnn(Cc4ccc(NC(=O)CCN(CC)CC)cc4)c2C3=O)cc1
inactive: UO-31 renal 99.9% | TK-10 renal 122% | ACHN renal 87.6% | CAKI-1 renal 85.9% | A498 renal 14.6%
active: SN12C renal -50.1% | CCRF-CEM leukemia -13% | MOLT-4 leukemia -28.9%

CCCCNc1ccc2c3c1cccc3c(=O)n1c3ccccc3nc21
inactive: SN12C renal 90.9% | UO-31 renal 58.6% | TK-10 renal 70.2% | ACHN renal 81.8% | CAKI-1 renal 43.2% | A498 renal 96.1% | CCRF-CEM leukemia 75% | MOLT-4 leukemia 69.4%

O=c1ccc2cc3ccccc3cc2[nH]1
inactive: EKVX NSCLC 28.1% | SN12C renal 94.4% | UO-31 renal 76.4% | TK-10 renal 119% | ACHN renal 108% | CAKI-1 renal 78.4% | A498 renal 97.9% | MOLT-4 leukemia 87.3%
active: CCRF-CEM leukemia -72.7%

Clc1cccc(Nc2nc(Nc3cnc4ccccc4c3)c3[nH]cnc3n2)c1
inactive: EKVX NSCLC 41.3% | SN12C renal 61.2% | UO-31 renal 60.7% | TK-10 renal 114% | ACHN renal 73.5% | CAKI-1 renal 59% | CCRF-CEM leukemia 84.8% | MOLT-4 leukemia 90.6%

O=C(/C=C/c1ccc(Cl)cc1)/C=C/c1cc2ccccc2[nH]c1=O
active: CCRF-CEM leukemia 2.35%
inactive: SN12C renal 62.8% | UO-31 renal 63.9% | TK-10 renal 119% | ACHN renal 74% | CAKI-1 renal 108% | A498 renal 94.7% | MOLT-4 leukemia 15.7%

CC1=C(NCCN2CCCC2)C(=O)c2c(OCc3ccc(F)c(Cl)c3)cccc2C1=O
inactive: SN12C renal 71.2% | UO-31 renal 42.8% | TK-10 renal 69.1% | ACHN renal 83.8% | CAKI-1 renal 50.2% | A498 renal 38.7% | CCRF-CEM leukemia 40.6% | MOLT-4 leukemia 44.3%

CCN(CC)CCCC(C)N/C(=C1\C(=O)NC(=O)\C1=C(/NC(C)CCCN(CC)CC)c1cccc(OC)c1)c1cccc(OC)c1 (centres undefined)
active: SN12C renal 9.96% | UO-31 renal -83.8% | TK-10 renal -23.4% | ACHN renal -29% | CCRF-CEM leukemia -28.1% | MOLT-4 leukemia -10.5%
inactive: CAKI-1 renal 61.4% | A498 renal 60.2%

CCCCCN(CCCCC)CCC[C@@H](C)[C@H]1CC[C@H]2[C@@H]3[C@H](OCCCN)C[C@@H]4C[C@H](OCCCN)CC[C@]4(C)[C@H]3C[C@H](OCCCN)[C@]12C
inactive: SN12C renal 54.3% | UO-31 renal 65.2% | ACHN renal 54.7% | CAKI-1 renal 75.8% | A498 renal 92.8% | CCRF-CEM leukemia 15.3% | MOLT-4 leukemia 41.1%

CCCCCCCCCCCCCCCCNCCC[C@@H](C)[C@H]1CC[C@H]2[C@@H]3[C@H](OCCCN)C[C@@H]4C[C@H](OCCCN)CC[C@]4(C)[C@H]3C[C@H](OCCCN)[C@]12C
active: SN12C renal -82.9% | UO-31 renal -52.5% | TK-10 renal -60.3% | ACHN renal -26.5% | CAKI-1 renal -70.8% | A498 renal -5.88% | CCRF-CEM leukemia -45.5% | MOLT-4 leukemia -33.7%

COc1ccc2nc3cc(Cl)ccc3c(N3CCN(c4nccc(NCc5ccccc5)n4)CC3)c2c1
active: CCRF-CEM leukemia 0.798% | MOLT-4 leukemia 5.21%
inactive: SN12C renal 76% | UO-31 renal 45.9% | TK-10 renal 62.6% | ACHN renal 68.5% | CAKI-1 renal 62.2% | A498 renal 28.8%

COc1ccc(/C=c2/c(=O)[nH]c3nc4sc(C)c(C)c4c(=O)n23)cc1
inactive: SN12C renal 84% | UO-31 renal 73% | TK-10 renal 101% | ACHN renal 91.5% | A498 renal 101% | CCRF-CEM leukemia 66.9% | MOLT-4 leukemia 62.3%

CC1=C(NCCN2CCCC2)C(=O)c2c(OCc3ccc(C(F)(F)F)cc3)cccc2C1=O
inactive: SN12C renal 86.1% | UO-31 renal 62.1% | TK-10 renal 91.8% | ACHN renal 92.6% | CAKI-1 renal 59.9% | MOLT-4 leukemia 12.2%
active: CCRF-CEM leukemia 1.19%

Cc1ccc(S(=O)(=O)n2cc(-c3csc(-c4cn(C)c5ncccc45)n3)c3ccccc32)cc1
inactive: SN12C renal 77.6% | UO-31 renal 57.3% | TK-10 renal 91.3% | ACHN renal 53% | CAKI-1 renal 48.1% | A498 renal 52.2% | CCRF-CEM leukemia 37.4% | MOLT-4 leukemia 49.3%
